# Test results as given in PubChem BioAssay (NCI).
# About 83,000 compounds went through this panel and 20% of them were active in at least one assay; those are over-represented in the sample as a whole.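 For each line, cells grew in 96-well plates with the test compound present at a single concentration for 48 hours.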 Unmarked numbers belong to inactive results. Activity calls are given as the source filed them. The calls were made as follows: active = growth percent below 10; inactive = the rest.
# What was measured:
# Assay in all cases: NCI-60 one-dose screen, 48 h (100 = growth as untreated, 0 = no growth, -100 = all killed)
# Details in all cases: 10 µM unless noted
# [1] = test system: HCT-15 colon
# [2] = test system: HT29 colon
# [3] = test system: SNB-75 CNS
# [4] = test system: SNB-19 CNS
# [5] = test system: U251 CNS
# [6] = test system: PC-3 prostate
# [7] = test system: SK-MEL-5 melanoma
# [8] = test system: UACC-62 melanoma
# [9] = test system: LOX IMVI melanoma
# [10] = test system: SK-MEL-28 melanoma
# [11] = test system: SK-MEL-2 melanoma
# [12] = test system: EKVX NSCLC
# [13] = test system: SN12C renal
# [14] = test system: UO-31 renal
# [15] = test system: TK-10 renal
# [16] = test system: ACHN renal
# [17] = test system: CAKI-1 renal
# [18] = test system: A498 renal
# [19] = test system: CCRF-CEM leukemia
# [20] = test system: MOLT-4 leukemia
SMILES,growth [1],growth [2],growth [3],growth [4],growth [5],growth [6],growth [7],growth [8],growth [9],growth [10],growth [11],growth [12],growth [13],growth [14],growth [15],growth [16],growth [17],growth [18],growth [19],growth [20]
NCCOc1ncccc1/C=C1\C2C=CC=CC2C2C=CC(F)=CC12 (stereo not given),7.3% (active),14.4%,40.3%,16%,10.8%,33.9%,21.7%,31.5%,-22.5% (active),64.3%,113%,43.9%,-3.7% (active),-0.645% (active),41.7%,-34% (active),25%,17.2%,3.62% (active),0.118% (active)
CNCCCNc1nc2ccccc2c2c(=O)c3cc(OC)ccc3sc12,57.5%,4.95% (active),72.6%,79.3%,48.3%,68.8%,91.6%,99.3%,-38.1% (active),103%,113%,87.4%,78.4%,52.4%,98.8%,70.5%,61.7%,56.5%,11.9%,48.3%
Cc1ccc2nc(NC(=O)CSc3nc(Cl)c(C#N)c(-c4ccccc4)n3)sc2c1,99.8%,102%,95.9%,96%,99.1%,89.5%,102%,88.3%,94.3%,103%,102%,102%,98.2%,80.7%,107%,102%,94.8%,102%,105%,104%
COc1cc(C2CC(c3ccc(N(C)C)cc3)=NN2C(C)=O)cc(OC)c1OC (stereo not given),24.6%,9.83% (active),-23.6% (active),39.3%,29.3%,29.4%,9% (active),26.9%,37.6%,52.2%,37.1%,44.3%,37.7%,45.7%,63.4%,44.9%,27%,-1.88% (active),11.8%,11.6%
N/C(=N\c1nc2ccccc2s1)NC(=O)Nc1cccc2ccccc12,18.9%,6.2% (active),5.83% (active),34.8%,14.4%,23.5%,14%,29.2%,41.5%,65.3%,38.7%,40.2%,44%,53.4%,55%,42.1%,29.5%,-10.8% (active),12.2%,19.9%
N#Cc1c(Nc2cccc(Cl)c2)sc(C(=O)c2cc3cc(Cl)ccc3o2)c1N,72.6%,80.5%,101%,97.5%,62.6%,62.8%,73.4%,78.6%,85.9%,94.3%,71.4%,158%,81.3%,81%,127%,112%,151%,128%,52.8%,66.6%
CN1CCN(c2ccc(-c3ccc4ncc(C#N)c(Nc5ccc(F)c(Cl)c5)c4c3)cn2)CC1,13.4%,36.6%,64.1%,74.7%,57%,58.5%,82.9%,86%,68.8%,70.3%,49.7%,48.4%,62.5%,28.7%,34.1%,17.4%,27.2%,-7.02% (active),37.8%,38.2%
C=C1C(=O)O[C@H]2[C@H]1CC/C(COC(=O)CCSSCCC(=O)OC/C1=C/CC[C@@]3(C)O[C@H]3[C@H]3OC(=O)C(=C)[C@@H]3CC1)=C\CC[C@@]1(C)O[C@@H]21,-74.2% (active),-78.7% (active),52.5%,39.2%,-12% (active),-11.6% (active),41.7%,36.7%,-75.8% (active),-42.8% (active),52.4%,12.6%,-45.8% (active),-88.1% (active),-33.8% (active),-85.2% (active),20.3%,72.9%,-23.6% (active),-26.8% (active)
NCCNc1nc2ccccc2c2c(=O)c3cccc(F)c3sc12,36.5%,16.4%,88%,56.8%,43.9%,62.9%,88.2%,95.9%,46.6%,106%,102%,74.1%,47.5%,40.7%,71.7%,34.2%,39.6%,59.7%,34.5%,7.98% (active)
CCOC(=O)/C(C#N)=C\Nc1ccc2ncnc(Nc3ccc(Cl)cc3Cl)c2c1,92.7%,79.4%,91.3%,86.4%,81.4%,59.3%,78.3%,90%,87.4%,109%,110%,41.7%,89.5%,42%,44.2%,62.9%,39%,48.7%,70.9%,58.8%
CN1CCN(c2ccc(-c3cc4c(Nc5ccc(F)c(Cl)c5)ncnn4c3)cn2)CC1,7.04% (active),16.1%,72%,96.2%,82.5%,94.2%,100%,106%,85.2%,87.6%,109%,100%,90.5%,88.2%,76.7%,82.6%,96.3%,86.7%,42.9%,93.6%
O=c1c2cc(C(F)(F)F)ccc2sc2c(NCCCNCCO)nc3ccccc3c12,-67.2% (active),-41.4% (active),56.9%,23.2%,-60.6% (active),23%,38.3%,74.8%,-95.6% (active),55.5%,84.7%,67.3%,36.1%,23.2%,-0.0148% (active),2.14% (active),-67.2% (active),21.8%,-12.5% (active),-50.1% (active)
C=C1C(=O)O[C@H]2[C@H]1CC/C(COC(=O)CCC(=O)NCCOCCOCC(=O)Nc1ccc(OC)c(C(N)=O)c1O)=C\CC[C@@]1(C)O[C@@H]21,92.3%,101%,95.6%,99%,94.9%,101%,102%,89.2%,87.7%,93.2%,89.7%,94.4%,92.7%,92%,96%,87.3%,81.2%,101%,53.7%,97.1%
O=C(N/N=C/c1c(Cl)cccc1Cl)c1ccc(C(F)(F)F)nc1Nc1cccc(C(F)(F)F)c1,-13.5% (active),15.6%,48.8%,19.6%,2.92% (active),7.85% (active),7.65% (active),-3.04% (active),3.01% (active),36.6%,26%,16.9%,1.33% (active),1.91% (active),1.46% (active),-15.7% (active),13.8%,-5.26% (active),-8.45% (active),-12.9% (active)
COc1cc(CCC[P+](c2ccccc2)(c2ccccc2)c2ccccc2)c(OC)c2c1OCO2,93.1%,47.2%,3.69% (active),15.2%,11.5%,14.4%,-48.9% (active),0.576% (active),29.6%,32.1%,-13.1% (active),25.4%,29.6%,93.9%,12.1%,94.1%,75.8%,41.5%,37.8%,44.4%
